The source made the active and inactive calls. Unless noted, no stated cut-off is given here; in the data, active means inhibition above about 25%; inactive means the rest.
What was measured:
[1] = molecular target: Nuclear receptor coactivator 1 (Homo sapiens) (UniProt Q15788); assay: NCOA1 GAL4-fusion reporter inhibition – cell-based, luminescence, quadruplicate, confirmation (AID 588820;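 active means mean inhibition above 46.68%, the untreated control wells mean plus 3 SD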;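 further: 0% = DMSO wells and 100% = gossypol 36 µM treated wells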); conditions: HEK293 GAL4-SRC1 luciferase reporter, at 3.6 µM, stronger effect = higher value
Nuclear receptor coactivator 1 (Homo sapiens), sequence (Q15788 whole entry, looked up, the tested form may be a part): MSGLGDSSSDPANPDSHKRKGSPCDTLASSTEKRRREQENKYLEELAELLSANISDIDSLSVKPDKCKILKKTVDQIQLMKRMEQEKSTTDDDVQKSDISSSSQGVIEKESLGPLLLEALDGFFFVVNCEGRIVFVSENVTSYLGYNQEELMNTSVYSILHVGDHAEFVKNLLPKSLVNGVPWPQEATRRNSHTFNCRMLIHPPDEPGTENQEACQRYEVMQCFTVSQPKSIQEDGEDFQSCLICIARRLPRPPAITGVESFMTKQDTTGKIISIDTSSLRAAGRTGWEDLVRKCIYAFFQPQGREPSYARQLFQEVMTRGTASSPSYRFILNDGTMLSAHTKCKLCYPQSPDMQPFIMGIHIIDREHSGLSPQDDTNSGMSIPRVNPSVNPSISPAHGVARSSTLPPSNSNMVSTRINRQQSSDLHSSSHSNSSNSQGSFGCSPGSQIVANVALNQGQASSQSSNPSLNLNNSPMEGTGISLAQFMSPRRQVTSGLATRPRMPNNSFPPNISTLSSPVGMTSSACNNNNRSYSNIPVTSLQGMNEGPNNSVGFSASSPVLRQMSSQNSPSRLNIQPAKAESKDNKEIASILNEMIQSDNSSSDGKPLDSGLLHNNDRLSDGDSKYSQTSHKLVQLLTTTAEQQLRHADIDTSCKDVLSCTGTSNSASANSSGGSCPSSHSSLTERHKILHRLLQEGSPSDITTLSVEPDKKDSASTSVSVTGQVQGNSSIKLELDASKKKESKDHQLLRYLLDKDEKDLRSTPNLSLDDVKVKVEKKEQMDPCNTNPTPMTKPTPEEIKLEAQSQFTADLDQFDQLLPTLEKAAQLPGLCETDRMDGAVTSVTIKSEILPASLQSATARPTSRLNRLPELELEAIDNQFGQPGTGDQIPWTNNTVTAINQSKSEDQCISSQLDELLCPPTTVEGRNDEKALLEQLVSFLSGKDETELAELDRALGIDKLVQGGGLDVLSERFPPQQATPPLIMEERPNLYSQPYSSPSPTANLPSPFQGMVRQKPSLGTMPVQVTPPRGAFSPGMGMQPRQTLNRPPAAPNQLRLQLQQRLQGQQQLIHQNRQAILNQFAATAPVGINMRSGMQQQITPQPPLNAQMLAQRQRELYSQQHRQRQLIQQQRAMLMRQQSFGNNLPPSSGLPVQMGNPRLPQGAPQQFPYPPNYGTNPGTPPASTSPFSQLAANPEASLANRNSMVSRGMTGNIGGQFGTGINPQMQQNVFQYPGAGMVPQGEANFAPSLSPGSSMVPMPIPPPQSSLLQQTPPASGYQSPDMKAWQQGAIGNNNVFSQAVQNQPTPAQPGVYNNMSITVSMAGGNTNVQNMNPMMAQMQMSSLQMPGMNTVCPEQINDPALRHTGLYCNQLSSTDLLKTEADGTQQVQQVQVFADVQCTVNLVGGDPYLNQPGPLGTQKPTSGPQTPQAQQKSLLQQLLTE

[2] = repression of VP16-driven luciferase reporter – cell-based, luminescence, high throughput, counter-screen for SRC1 inhibitor project (AID 588824); conditions: cell-based VP16 transactivation luciferase luminescence; at 3.6 µM; stronger effect = higher value
[3] = tested on: transactivating tegument protein VP16 (Human herpesvirus 1); assay: compounds suppressing VP16-driven luciferase signal – cell-based, luminescence, single concentration, counter-screen for SRC2 inhibitor project (AID 652007; in the data active means inhibition above about 36%); conditions: cell-based VP16 transactivation luciferase reporter, at 8.9 µM, stronger effect = higher value
[4] = molecular target: Nuclear receptor coactivator 2 (Homo sapiens) (UniProt Q15596); assay: inhibition of GAL4-SRC2 driven luciferase expression – cell-based, luminescence, HEK293, triplicate, confirmation (AID 652008;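 active means mean inhibition above 46.5%, the solvent-only control mean plus 3 SD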;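 further: 0% = DMSO-treated cells and 100% = Gossypol at 36 µM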); conditions: HEK293 GAL4-SRC2 luciferase reporter, at 8.9 µM, stronger effect = higher value
Nuclear receptor coactivator 2 (Homo sapiens), sequence (Q15596 whole entry, looked up, the tested form may be a part): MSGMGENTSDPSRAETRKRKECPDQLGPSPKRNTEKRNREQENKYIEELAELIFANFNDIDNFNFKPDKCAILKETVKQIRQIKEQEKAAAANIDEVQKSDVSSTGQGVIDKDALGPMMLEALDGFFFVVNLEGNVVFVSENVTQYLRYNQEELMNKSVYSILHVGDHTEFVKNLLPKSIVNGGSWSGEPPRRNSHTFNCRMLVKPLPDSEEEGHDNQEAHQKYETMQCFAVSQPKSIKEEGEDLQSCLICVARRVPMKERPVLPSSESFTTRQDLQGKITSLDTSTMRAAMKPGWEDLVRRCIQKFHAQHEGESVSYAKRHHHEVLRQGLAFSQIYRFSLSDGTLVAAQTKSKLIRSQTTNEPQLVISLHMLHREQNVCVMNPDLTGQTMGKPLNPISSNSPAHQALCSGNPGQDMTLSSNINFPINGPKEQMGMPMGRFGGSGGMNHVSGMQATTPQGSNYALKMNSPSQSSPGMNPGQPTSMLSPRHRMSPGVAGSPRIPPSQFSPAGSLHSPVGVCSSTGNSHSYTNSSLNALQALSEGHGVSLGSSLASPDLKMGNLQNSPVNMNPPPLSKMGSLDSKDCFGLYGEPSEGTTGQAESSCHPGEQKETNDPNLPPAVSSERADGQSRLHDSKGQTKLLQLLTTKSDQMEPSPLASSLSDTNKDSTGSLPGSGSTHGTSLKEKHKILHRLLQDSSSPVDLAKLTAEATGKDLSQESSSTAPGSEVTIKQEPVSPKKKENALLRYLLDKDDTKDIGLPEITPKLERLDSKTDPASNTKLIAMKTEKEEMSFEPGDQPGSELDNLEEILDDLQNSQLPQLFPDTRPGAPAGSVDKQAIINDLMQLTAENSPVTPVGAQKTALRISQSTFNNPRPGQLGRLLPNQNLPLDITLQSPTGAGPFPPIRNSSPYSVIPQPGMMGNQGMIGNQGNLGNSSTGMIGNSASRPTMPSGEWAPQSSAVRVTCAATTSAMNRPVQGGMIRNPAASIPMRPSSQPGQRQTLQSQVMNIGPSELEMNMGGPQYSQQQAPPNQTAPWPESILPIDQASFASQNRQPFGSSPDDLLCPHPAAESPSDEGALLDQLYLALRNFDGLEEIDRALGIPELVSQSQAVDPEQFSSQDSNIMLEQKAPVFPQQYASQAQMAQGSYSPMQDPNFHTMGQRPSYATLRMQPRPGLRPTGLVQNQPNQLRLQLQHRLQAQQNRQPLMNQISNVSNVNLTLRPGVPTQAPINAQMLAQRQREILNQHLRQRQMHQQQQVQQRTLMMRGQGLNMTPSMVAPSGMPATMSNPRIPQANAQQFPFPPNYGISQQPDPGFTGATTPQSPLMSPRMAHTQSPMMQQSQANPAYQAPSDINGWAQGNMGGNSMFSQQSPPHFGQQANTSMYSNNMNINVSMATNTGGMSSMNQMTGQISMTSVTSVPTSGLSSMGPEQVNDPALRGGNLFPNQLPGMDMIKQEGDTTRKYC

Measured: inhibition

CCOC(=O)C1CCN(C(=O)c2ccc(OCC(=O)Nc3cccc(C(F)(F)F)c3)c(OC)c2)CC1
inactive: [1] 4.29% | [3] 24.1% | [4] 45.3%
active: [2] 35.4%

CCn1c(Oc2cccc(Br)c2)nc2c1c(=O)n(C)c(=O)n2C
inactive: [1] 15.8% | [2] 12.3% | [3] -33.4% | [4] 10.2%

Cc1ccc(OCC(=O)NC(=S)Nc2ccccn2)c(Br)c1
inactive: [1] -49% | [2] -39.2% | [3] 20.5% | [4] 37.7%

CN(c1ccc(C(=O)N2CCN(Cc3ccc4c(c3)OCO4)CC2)cc1)S(=O)(=O)c1ccccc1
inactive: [1] 14.7% | [2] 23% | [3] 31% | [4] 37.4%

O=S(=O)(Nc1ccc2c(c1)OCCO2)c1cccc2nsnc12
inactive: [1] 7.42% | [2] -8.28% | [3] -9.03% | [4] 44%

Cc1ccc(C(=O)c2cccc(N)c2)cc1C
active: [3] 58% | [4] 76.3%
inactive: [1] -41.2% | [2] 3.5%

O=C(NCCc1cccc(Cl)c1)c1ccc(OC2CCN(Cc3ccccn3)CC2)cc1
inactive: [1] -20.2% | [2] -8.94% | [3] 12.7% | [4] 39.1%

CC(C)CCNC(=O)c1sc2ccc(S(=O)(=O)N3CCCCC3)cc2c1N
inactive: [1] 13.5% | [2] 13.8% | [3] 7.45% | [4] 27.6%

CN(C)S(=O)(=O)N1CCC(Oc2cccc(C(=O)NC3CCCCC3)c2)CC1
inactive: [1] -42% | [2] 22% | [3] 4.19% | [4] 13.4%
